From PubChem BioAssay
Active and inactive are the calls of the source. Unless noted, no rule for the calls is given here.

Assays:
[1] = compound effects on lung adenocarcinoma cell viability – A549, calcein-AM fluorescence, 48 h, basal, profiling panel (AID 1162); settings: higher = more signal; also: test concentration not given here
[2] = compound effects on differentiated 3T3-L1 adipocyte viability – cell-based, 3T3-L1 adipocytes, calcein-AM fluorescence, 48 h, basal, profiling panel (AID 1163); settings: 3T3-L1 adipocytes viability, higher = more signal; also: test concentration not given here
[3] = compound effects on hepatocellular carcinoma cell viability – HepG2, calcein-AM fluorescence, 48 h, basal, profiling panel (AID 1164); settings: higher = more signal; also: test concentration not given here
[4] = compound effects on multiple myeloma cell viability – MM1S, calcein-AM fluorescence, 48 h, basal, profiling panel (AID 1165); settings: higher = more signal;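 also: viability of MM1S multiple myeloma cells under basal unstimulated conditions; test concentration not given here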
[5] = calcein-AM signal in unstimulated myeloma cells – cell-based, calcein-AM fluorescence, 48 h, PK04 Diversity Set, profiling panel (AID 1166); settings: RPMI8226 myeloma viability, higher = more signal;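 also: cells grown under basal conditions without added stimulus; test concentration not given here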
[6] = JC-1 mitochondrial signal, unstimulated HepG2 cells – cell-based, JC-1 fluorescence, 24 h, 100 nL compound, profiling panel (AID 1167); settings: HepG2 mitochondrial potential, higher = more signal; also: test concentration not given here
[7] = JC-1 mitochondrial signal, unstimulated adipocytes – cell-based, JC-1 fluorescence, 3T3-L1 adipocytes, 24 h, 100 nL compound, profiling panel (AID 1168); settings: JC-1 mitochondrial fluorescence, higher = more signal, called active from +8 up or from −8 down; also: test concentration not given here
[8] = JC-1 mitochondrial signal, unstimulated myeloma cells – cell-based, JC-1 fluorescence, RPMI8226, 24 h, 100 nL compound, profiling panel (AID 1169); settings: JC-1 mitochondrial potential fluorescence, higher = more signal; also: test concentration not given here
[9] = JC-1 mitochondrial signal, unstimulated MM1S myeloma – cell-based, JC-1 fluorescence, 24 h, 100 nL compound, profiling panel (AID 1170); settings: MM1S mitochondrial potential, higher = more signal; also: test concentration not given here
[10] = resazurin metabolic signal in A549 cells – cell-based, resazurin fluorescence, 24 h, PK04 Diversity Set, profiling panel (AID 1171); settings: A549 viability, higher = more signal, called active from +8 up or from −8 down; also: test concentration not given here
[11] = resazurin metabolic signal in HepG2 cells – cell-based, resazurin fluorescence, 24 h, PK04 Diversity Set, profiling panel (AID 1172); settings: HepG2 viability, higher = more signal; also: test concentration not given here
[12] = budding yeast growth changes without added modifier – OD600, strain BY4716, 24 h, basal condition, primary screen (AID 1173); settings: S. cerevisiae BY4716 growth, OD600, 24 h; higher = more signal, called active from +8 up or from −8 down
[13] = viability profiling in MM1S myeloma cells – cell-based, resazurin fluorescence, basal, 24 h, PK04 Diversity Set, profiling panel (AID 1174); settings: higher = more signal, called active from +8 up or from −8 down; also: test concentration not given here
[14] = target: Dihydroorotate dehydrogenase (quinone), mitochondrial (Plasmodium falciparum (isolate 3D7)) (UniProt Q08210); assay: inhibition of P. falciparum DHODH – biochemical, C-terminal His tag, absorbance 600 nm, primary screen (AID 1175); settings: PfDHODH enzyme, DCIP absorbance 600 nm; higher = more signal, called active from +8 up or from −8 down;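 also: recombinant parasite enzyme with a five histidine tag at its C terminus; test concentration not given here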
Chain of Dihydroorotate dehydrogenase (quinone), mitochondrial (Plasmodium falciparum (isolate 3D7)) (Q08210 whole entry, looked up): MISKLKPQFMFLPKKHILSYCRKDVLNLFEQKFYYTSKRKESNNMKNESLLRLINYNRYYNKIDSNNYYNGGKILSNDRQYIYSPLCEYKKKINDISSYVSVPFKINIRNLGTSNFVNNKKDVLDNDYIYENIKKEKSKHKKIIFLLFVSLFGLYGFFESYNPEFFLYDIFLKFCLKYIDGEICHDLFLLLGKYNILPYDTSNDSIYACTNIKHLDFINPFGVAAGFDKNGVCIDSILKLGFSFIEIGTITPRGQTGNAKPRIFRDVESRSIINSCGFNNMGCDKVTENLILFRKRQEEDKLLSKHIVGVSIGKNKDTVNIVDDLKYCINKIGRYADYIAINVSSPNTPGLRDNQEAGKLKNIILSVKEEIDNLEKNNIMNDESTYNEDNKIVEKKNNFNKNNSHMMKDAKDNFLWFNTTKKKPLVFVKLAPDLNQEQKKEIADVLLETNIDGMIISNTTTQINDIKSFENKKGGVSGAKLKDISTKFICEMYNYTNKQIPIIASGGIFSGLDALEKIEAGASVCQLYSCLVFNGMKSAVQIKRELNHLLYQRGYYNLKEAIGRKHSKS

[15] = inhibition of PAO1 biofilm formation – strain PAO1, LB-PBS medium, absorbance 600 nm, primary screen (AID 1176); also: test concentration not given here; settings: P. aeruginosa PAO1 growth/biofilm, A600, 12 h; higher = more signal
[16] = growth modulation of vineyard yeast isolate – strain RM11-1a, OD600, basal, 24 h, primary screen (AID 1177);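 also: cultures grown under basal conditions with no added stressor; test concentration not given here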; settings: S. cerevisiae RM11-1a growth, OD600, 24 h; higher = more signal, called active from +8 up or from −8 down
[17] = growth of efflux-deficient E. coli DRC39 – strain DRC39, OD650, 24 h, E. coli filamentation inducers, primary screen (AID 1178);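 also: growth measured as culture turbidity by optical density at 650 nm; test concentration not given here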; settings: E. coli DRC39 acrAB, higher = more signal, called active from +8 up or from −8 down
[18] = growth of efflux-deficient E. coli DRC39 – strain DRC39, OD650, 48 h, E. coli filamentation inducers, primary screen (AID 1179);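 also: screen aims at cell division blockers that make cells filament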; settings: E. coli DRC39 delta-acrAB growth, higher = more signal, called active from +8 up or from −8 down
[19] = viability profiling in RPMI8226 myeloma cells – cell-based, resazurin fluorescence, basal, 24 h, PK04 Diversity Set, profiling panel (AID 1180); settings: higher = more signal;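 also: RPMI8826 multiple myeloma cell line at 5000 cells per well; test concentration not given here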
[20] = target: E3 ubiquitin-protein ligase XIAP (Homo sapiens) (UniProt P98170); assay: small molecules binding XIAP protein – biophysical, small-molecule microarray, fluorescence 635 nm, primary screen (AID 1181); settings: higher = more signal;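 also: score merges 667 nm emission and signal to noise over triplicate slides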
Chain of E3 ubiquitin-protein ligase XIAP (Homo sapiens) (P98170 whole entry, looked up): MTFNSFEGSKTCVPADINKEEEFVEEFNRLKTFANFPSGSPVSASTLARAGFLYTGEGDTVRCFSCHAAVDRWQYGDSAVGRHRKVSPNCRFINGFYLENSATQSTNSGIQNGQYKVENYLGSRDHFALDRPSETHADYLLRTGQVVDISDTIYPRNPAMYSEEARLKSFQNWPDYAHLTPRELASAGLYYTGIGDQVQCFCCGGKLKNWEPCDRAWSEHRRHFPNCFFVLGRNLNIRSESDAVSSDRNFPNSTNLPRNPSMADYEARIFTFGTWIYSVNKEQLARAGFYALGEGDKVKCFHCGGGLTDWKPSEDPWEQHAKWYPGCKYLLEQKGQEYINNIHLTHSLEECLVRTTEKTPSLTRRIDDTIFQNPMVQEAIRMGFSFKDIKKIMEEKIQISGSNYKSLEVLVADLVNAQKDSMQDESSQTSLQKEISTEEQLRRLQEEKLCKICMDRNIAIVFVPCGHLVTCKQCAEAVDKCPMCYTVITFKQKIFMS

SMILES	z-score [1]	z-score [2]	z-score [3]	z-score [4]	z-score [5]	z-score [6]	z-score [7]	z-score [8]	z-score [9]	z-score [10]	z-score [11]	z-score [12]	z-score [13]	composite z-score [14]	z-score [15]	z-score [16]	z-score [17]	z-score [18]	z-score [19]	composite z-score [20]
COCCCNC(=O)[C@]1(Cc2ccccc2CN=[N+]=[N-])N=C(c2ccc(OCCCO)cc2)O[C@@H]1c1ccccc1	-1.36	0.503	-0.79	-2.62	-4.24	-0.194	0.48 (inactive)	-1.15	-1.11	0.28 (inactive)	1.27	-0.682 (inactive)	-1.48 (inactive)	0.633 (inactive)	-0.441 (inactive)	0.916 (inactive)	1.18 (inactive)	0.422 (inactive)	-3.11	0.216
O=C1NC(=O)C2C1C=CC(C(O)c1c(F)cccc1Cl)N2Nc1ccccn1 (stereo not given)	0.0619	-0.92	0.0038	0.312	-0.825	-1.05	-0.957 (inactive)	-0.517	0.15	-0.609 (inactive)	-1.73	1.19 (inactive)	-1.65 (inactive)	0.722 (inactive)	0.543 (inactive)	-0.0601 (inactive)	-0.883 (inactive)	-0.0739 (inactive)	-1.74	0.118
COCCOC(=O)N1C(=O)[C@@]2(c3cc(C#CC4(O)CCCCCC4)ccc31)[C@H](C(N)=O)[C@H]1C(=O)O[C@H](c3ccccc3)[C@H](c3ccccc3)N1[C@@H]2c1ccc(O)cc1	1.47	0.521	0.412	-2.88	-3.95	-0.0298	-0.62 (inactive)	-0.522	-1.25	0.394 (inactive)	0.061	-0.676 (inactive)	-0.907 (inactive)	-0.942 (inactive)	0.51 (inactive)	0.389 (inactive)	-0.0029 (inactive)	0.761 (inactive)	-1.73	-0.144
C#CCNC(=O)[C@H](Cc1ccccc1)NC(=O)[C@@H](N=[N+]=[N-])C(C)C	-0.447	-0.804	0.0785	0.579	0.116	-0.266	-0.503 (inactive)	-0.205	0.254	0.903 (inactive)	0.664	-1.19 (inactive)	0.633 (inactive)	-0.635 (inactive)	-0.24 (inactive)	-0.597 (inactive)	0.713 (inactive)	0.626 (inactive)	0.816	0.117
Cc1ccc(F)cc1S(=O)(=O)N[C@@H]1CCN(Cc2ccc(OC(C)C)cc2)C1	0.0197	-0.382	-0.867	-2.58	-0.974	-1.41	0.0582 (inactive)	0.0721	-1.87	-0.26 (inactive)	-0.917	-8.98 (active)	-2.09 (inactive)	-0.0588 (inactive)	-0.225 (inactive)	0.652 (inactive)	-20 (active)	-19.8 (active)	-0.945	-0.0794
CCCC[C@@H]1C[C@H]1[C@@H](NC(=O)c1ccccc1)c1ccc(Cl)cc1	-1.35	-0.847	-1.17	-1.23	-1.45	0.229	-1.6 (inactive)	-0.852	-1.19	2.09 (inactive)	1.18	0.127 (inactive)	0.696 (inactive)	-0.402 (inactive)	0.495 (inactive)	-0.359 (inactive)	-1.11 (inactive)	-0.324 (inactive)	1.51	0.0049
CN1C(=O)C2C=CC(C(O)Cc3ccccc3)N(N(c3ccccc3)c3ccccc3)C2C1=O (stereo not given)	1.02	-1.5	1.35	-0.64	0.0338	1.37	-0.833 (inactive)	0.257	-0.871	-0.69 (inactive)	-0.567	-0.519 (inactive)	-1.62 (inactive)	-0.443 (inactive)	0.543 (inactive)	0.303 (inactive)	-0.804 (inactive)	-0.233 (inactive)	-0.855	0.0918
CC(C)C(O)C1C=CC2C(=O)N(C)C(=O)C2N1Nc1ccccc1 (stereo not given)	0.678	-0.955	0.0515	-1.53	-0.283	-0.993	-1.15 (inactive)	-0.0596	-0.254	0.204 (inactive)	-0.0778	-0.411 (inactive)	-0.84 (inactive)	-0.482 (inactive)	0.931 (inactive)	0.0222 (inactive)	-0.219 (inactive)	-0.434 (inactive)	-1.29	0.0159
Cc1ccc(F)cc1S(=O)(=O)N[C@@H]1CCN(Cc2ccc(Oc3ccccc3)cc2)C1	-1.26	-0.119	-1.25	-3.43	-3.16	0.998	0.546 (inactive)	-1.19	-2.3	-0.214 (inactive)	-0.971	-17.3 (active)	-0.627 (inactive)	0.255 (inactive)	-0.177 (inactive)	-9.2 (active)	-5.2 (inactive)	-4.66 (inactive)	-0.942	-0.13
